Measurements as given in PubChem BioAssay (NCATS).
Unmarked numbers belong to inactive results. How the calls were made is not given here.

system: HIV-1 nucleocapsid protein NCp7 (binding to TG oligonucleotide); assay: HIV Nucleocapsid (AID 346); conditions: HIV-1 NC / fluorescein-TGTGTGTG probe, fluorescence polarization;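 further: potency is for inhibitors that block NC binding and lower polarization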
In short: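 Fluorescence polarization readout: labelled TG4xF oligo (10 nM) with 100 nM nucleocapsid protein, high-salt (250mM NaCl) Hepes pH 7.5 buffer containing zinc and fresh reducing agents. Compounds added by pin tool; incubation 1 hr, room temperature.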
Potency means the concentration at half of the fitted maximal effect.

Q: For `COCCn1c(=O)cnc2cnc(Nc3cccc(OC)c3)nc21`, which Potency is on record?
A: Its Potency is greater than 20 µM.

Q: How did the Potency turn out when `CCNc1ncc2nc(-c3ccccc3)c(=O)n(CCC#N)c2n1` was run?
A: The Potency was greater than 20 µM.

Q: Which Potency does the source give for `COc1ccc(-n2c(=O)c(-c3ccccc3)nc3cnc(N4CCN(C)CC4)nc32)cc1` here?
A: Its Potency is greater than 20 µM.

Q: For `COc1ccc(C(=O)N2CCC3(CCN(C(=O)Nc4ccccc4)CC3)CC2)cc1`, which Potency is on record?
A: Its Potency is greater than 20 µM.

Q: With `O=C(c1cc(C(F)(F)F)cc(C(F)(F)F)c1)N1CCC2(CC1)CCN(c1ncccn1)CC2` as the compound, how does the Potency read?
A: Its Potency is greater than 20 µM.

Q: How did the Potency turn out when `Cn1cccc1C(=O)N1CCC[C@@]2(CCN(Cc3nccs3)C2)C1` was run?
A: Its Potency is greater than 20 µM.

Q: How did the Potency turn out when `O=c1c(-c2cccs2)nc2cnc(Oc3ccccc3)nc2n1Cc1cccs1` was run?
A: Its Potency is greater than 20 µM.

Q: How did the Potency turn out when `Cc1ccccc1-c1nc(NCCN2CCOCC2)c2ccccc2n1` was run?
A: Its Potency is greater than 20 µM.

Q: `COc1ccc(CNc2ccnc(-c3c(C)noc3C)n2)c(OC)c1` was tested. Which Potency did it give?
A: Its Potency is greater than 20 µM.

Q: How did the Potency turn out when `COc1ccc(Oc2ncc3nc(-c4ccc(F)cc4)c(=O)n(C[C@H]4CCCO4)c3n2)cc1` was run?
A: The Potency was greater than 20 µM.

Q: With `c1cncc(-c2nccc(-n3ccnc3)n2)c1` as the compound, how does the Potency read?
A: The Potency was greater than 20 µM.

Q: Which Potency does the source give for `Cc1cnc(CNc2cc(-c3c(C)noc3C)ncn2)cn1` here?
A: Its Potency is greater than 20 µM.

Q: For `Cc1cnc(CNc2ncnc3ccc(-c4ccc(N(C)C)cc4)cc23)cn1`, which Potency is on record?
A: The Potency was greater than 20 µM.

Q: For `O=c1cnc2cnc(OCc3ccccc3)nc2n1CCc1ccccc1`, which Potency is on record?
A: Its Potency is greater than 20 µM.

Q: For `COc1ncc2nc(-c3cccc(C#N)c3)c(=O)n(CCC#N)c2n1`, which Potency is on record?
A: Its Potency is greater than 20 µM.

Q: With `COc1ccccc1CNc1ncnc2ccc(-c3cccnc3)cc12` as the compound, how does the Potency read?
A: Its Potency is greater than 20 µM.

Q: With `N#Cc1cccc(-c2nc3cnc(N4CCNCC4)nc3n(C3CC3)c2=O)c1` as the compound, how does the Potency read?
A: The Potency was greater than 20 µM.

Q: For `COc1ccc(CNc2ncncc2-c2cccc(C#N)c2)c(OC)c1`, which Potency is on record?
A: Its Potency is greater than 20 µM.

Q: `O=c1c(-c2ccc(F)cc2)nc2cnc(Nc3ccccc3)nc2n1Cc1cccs1` was tested. Which Potency did it give?
A: Its Potency is greater than 4 µM.

Q: For `COC(=O)N1CCC2(CC1)CN(c1ccncc1)C2`, which Potency is on record?
A: Its Potency is greater than 20 µM.

Q: How did the Potency turn out when `COc1ccc(Oc2ncc3nc(-c4cccc(C#N)c4)c(=O)n(C)c3n2)cc1` was run?
A: The Potency was greater than 20 µM.

Q: Which Potency does the source give for `Cc1noc(C)c1C(=O)N1CCC2(CC1)CCN(c1ccccn1)CC2` here?
A: The Potency was greater than 20 µM.

Q: `CN(C)c1ncc2nc(-c3ccc(Cl)cc3)c(=O)n(Cc3cccs3)c2n1` was tested. Which Potency did it give?
A: Its Potency is greater than 4 µM.

Q: How did the Potency turn out when `O=c1c(-c2ccc(Cl)cc2)nc2cnc(N3CCNCC3)nc2n1Cc1cccs1` was run?
A: Its Potency is greater than 20 µM.

Q: For `O=C(O)C1CCN(c2ncnc3ccc(-c4ccccc4C(F)(F)F)cc23)CC1`, which Potency is on record?
A: Its Potency is greater than 20 µM.

Q: How did the Potency turn out when `CC(C)NC(=O)N1CC2(CCN(C(=O)c3ccncc3)CC2)C1` was run?
A: Its Potency is greater than 20 µM.

Q: `CN(C)c1ccc(-c2nccc(NCc3cccs3)n2)cc1` was tested. Which Potency did it give?
A: The Potency was greater than 20 µM.

Q: How did the Potency turn out when `COc1ccccc1-c1ccc2ncnc(N3CCOCC3)c2c1` was run?
A: The Potency was greater than 20 µM.

Q: With `CCNc1ncc2nc(CCc3ccccc3)c(=O)n(-c3ccccc3)c2n1` as the compound, how does the Potency read?
A: Its Potency is greater than 4 µM.

Q: `CS(=O)(=O)N1CCC[C@@]2(CCN(c3ccncc3)C2)C1` was tested. Which Potency did it give?
A: Its Potency is greater than 20 µM.

Q: How did the Potency turn out when `Cn1cccc1C(=O)N1CCC[C@@]2(CCN(C(=O)Nc3cccc(F)c3)C2)C1` was run?
A: The Potency was greater than 20 µM.

Q: With `CNc1ncncc1-c1ccc(C(=O)N(C)C)cc1` as the compound, how does the Potency read?
A: Its Potency is greater than 20 µM.

Q: Which Potency does the source give for `CC(=O)NCCNc1ccnc(-c2ccccc2C)n1` here?
A: The Potency was greater than 20 µM.

Q: How did the Potency turn out when `CC(=O)NCCNc1ncncc1-c1ccccc1C(F)(F)F` was run?
A: The Potency was greater than 20 µM.

Q: `Cn1cccc1C(=O)N1CCC2(CCCN(c3ccccn3)C2)CC1` was tested. Which Potency did it give?
A: Its Potency is greater than 20 µM.

Q: For `Cn1cccc1C(=O)N1CCC2(CCCN(c3cccc(-c4ccccc4)c3)C2)CC1`, which Potency is on record?
A: Its Potency is greater than 20 µM.

Q: How did the Potency turn out when `CS(=O)(=O)Nc1cccc(-c2nc(NCc3cccs3)c3ccccc3n2)c1` was run?
A: Its Potency is greater than 20 µM.

Q: `O=S(=O)(c1ccccc1)N1CCC2(CCCN(Cc3cc(C(F)(F)F)cc(C(F)(F)F)c3)C2)CC1` was tested. Which Potency did it give?
A: Its Potency is greater than 20 µM.

Q: `Cc1noc(C)c1-c1ccc2ncnc(NCc3ccccc3)c2c1` was tested. Which Potency did it give?
A: Its Potency is greater than 20 µM.

Q: With `COCCn1c(=O)c(-c2ccccc2)nc2cnc(OC)nc21` as the compound, how does the Potency read?
A: Its Potency is greater than 20 µM.
